Reference: PubChem BioAssay (Tox21)
Inconclusive results are not listed. The source made the active and inactive calls. Unless noted, calls come from the whole dose curve; as a rule, active = well fitted curve in the direction sought with a large enough effect in the repeat runs; inconclusive = weak or mixed curves; inactive = no such curve, though single readings can be large; an effect the other way counts as inactive or inconclusive.

Legend:
[1] = qHTS assay to identify small molecule antagonists of the estrogen receptor alpha (ER-alpha) signaling pathway using the BG1 cell line in the presence of 0.1 nM 17-beta-estradiol - cell viability counter screen (AID 1259241); details: VM7Luc4E2 (BG1) viability, CellTiter-Fluor protease, 22 h, 0.1 nM estradiol agonist added; series mostly up to 92.4 µM; note: nearly all actives have a fitted effect of over 40% in size
Method in brief: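 Viability in VM7Luc4E2 cells after 22 hr compound exposure under 0.1 nM 17beta-estradiol stimulation, by CellTiter-Fluor.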

[2] = qHTS assay to identify small molecule antagonists of the androgen receptor (AR) signaling pathway using the MDA cell line in the presence of 0.5 nM R1881 - cell viability counter screen (AID 1259242); details: MDA-kb2 viability, CellTiter-Fluor protease fluorescence, 16 h; series mostly up to 92.4 µM; note: nearly all actives have a fitted effect of over 45% in size
Method in brief: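 Live-cell protease activity was measured by CellTiter-Fluor fluorescence after 30 min. Before that, MDA-kb2 MMTV-luciferase cells had 16 hr at 37C without CO2, exposed to test compounds and 0.5 nM R1881 final.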

[3] = molecular target: Estrogen receptor (Homo sapiens) (UniProt P03372); assay: qHTS assay to identify small molecule antagonists of the estrogen receptor alpha (ER-alpha) signaling pathway using the BG1 cell line in the presence of 0.1 nM 17-beta-estradiol (AID 1259244); details: VM7Luc4E2 (BG1) ERE-luciferase, antagonist mode, 0.1 nM E2, 22 h; series mostly up to 92.4 µM; note: nearly all actives have a fitted effect of over 50% in size
Method in brief: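 Luciferase luminescence (ONE-Glo, 30 min at room temperature) was read after 22 hr at 37C exposure to compounds plus 17beta-estradiol at 0.1 nM final. Cells were VM7Luc4E2 with endogenous ER-alpha and an ERE-driven luciferase, pre-cultured 5 days in hormone-depleted medium.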

[4] = qHTS assay to identify small molecule HDAC inhibitors (AID 1259364); details: HCT-116 HDAC-Glo I/II luminescence, 2 h; series mostly up to 92.4 µM; note: nearly all actives have a fitted effect of over 45% in size; note: potency is the fitted concentration of half-maximal effect
Method in brief: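 Luminescence read after 30 min room-temperature HDAC-Glo incubation measures cellular class I/II HDAC activity. Compounds were applied for 2 hr at 37 C to HCT-116 wild-type cells seeded the day before.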

[5] = qHTS assay to identify small molecule HDAC inhibitors - cell viability counter screen (AID 1259365); details: HCT-116 viability, CellTiter-Glo ATP luminescence, 2 h; series mostly up to 92.4 µM; note: nearly all actives have a fitted effect of over 50% in size
Method in brief: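 Cytotoxicity was gauged in wild-type HCT-116 cells after a brief 2hr treatment with DMSO-dissolved compounds at 37C and 5% CO2, using CellTiter-Glo luminescence developed for 30min at room temperature.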

[6] = qHTS assay to identify small molecule agonists of the sonic hedgehog signaling (Shh) pathway - cell viability counter screen (AID 1259366); details: NIH/3T3 Gli1-Luc viability, CellTiter-Fluor, 24 h; series mostly up to 92.4 µM; note: nearly all actives have a fitted effect of over 50% in size; note: potency is the fitted concentration of half-maximal effect
Method in brief: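 Stable Gli1-Luc NIH/3T3 clone, 2,000 cells/well. Compound exposure 24hr at 37C. Read-out: CellTiter-Fluor fluorescence.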

[7] = qHTS assay to identify small molecule antagonists of the sonic hedgehog signaling (Shh) pathway - cell viability counter screen (AID 1259367); details: NIH/3T3 Gli1-Luc viability, CellTiter-Fluor, 24 h; series mostly up to 92.4 µM; note: nearly all actives have a fitted effect of over 55% in size; note: potency is the fitted concentration of half-maximal effect
Method in brief: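 Tox21 library chemicals were tested on a Gli1-Luc NIH/3T3 clone (2,000 cells/well) stimulated by conditioned medium; viability was quantified as fluorescence from CellTiter-Fluor reagent added at 23 hr.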

[8] = qHTS assay to identify small molecule agonists of the sonic hedgehog signaling (Shh) pathway (AID 1259368; calls by dose curve;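 note: NIH/3T3-derived 3T3Gli1-Luc cells carrying a stable Gli1-driven firefly luciferase reporter; nearly all actives have a fitted effect of over 15% in size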); details: NIH/3T3 Gli1-Luc reporter, luciferase, 24 h, stronger effect = higher value; series mostly up to 92.4 µM
Method in brief: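 Luminescence was read after 30 min at room temperature with luciferase reagent. Before that, 3T3Gli1-Luc cells (NIH/3T3 clone, stable Gli1-Luc reporter; 2,000/well) were exposed to compounds for 24 hr at 37C, 5% CO2, compounds being added 4 hr post-plating.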

[9] = qHTS assay to identify small molecule antagonists of the sonic hedgehog signaling (Shh) pathway (AID 1259369; calls by dose curve; note: nearly all actives have a fitted effect of over 45% in size); details: NIH/3T3 Gli1-Luc reporter, Shh antagonist, luminescence 24 h; series mostly up to 92.4 µM
Method in brief: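 Antagonist mode: compound added to 3T3 Gli1-Luc cells followed by conditioned-medium stimulation, 24 h at 37 C, 5% CO2. Inhibition taken as loss of Gli1-driven luciferase luminescence.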

[10] = molecular target: Estrogen receptor beta (Homo sapiens) (UniProt Q92731); assay: qHTS assay to identify small molecule agonists of the estrogen receptor beta (ER-beta) signaling pathway (AID 1259377; active = well fitted activation curve with a large enough effect in the signal ratio in the repeat runs, not every such curve was filed as active; the % refers to the signal ratio); details: ER-beta-UAS-bla HEK293T, beta-lactamase FRET ratio, 16 h; series mostly up to 92.4 µM
Method in brief: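 Measured by fluorescence intensity from a B/G FRET beta-lactamase substrate (2 h, room temperature) in ER-beta-UAS-bla HEK293T cells treated with DMSO-dissolved compounds for 16 hr at 37C and 5% CO2.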

[11] = molecular target: Estrogen receptor beta (Homo sapiens) (UniProt Q92731); assay: qHTS assay to identify small molecule antagonists of the estrogen receptor beta (ER-beta) signaling pathway (AID 1259378; active = well fitted inhibition curve with a large enough effect in the signal ratio in the repeat runs, not every such curve was filed as active; the % refers to the signal ratio; note: potency is the fitted concentration of half-maximal effect); details: ER-beta-UAS-bla HEK293T, beta-lactamase FRET ratio, 16 h; series mostly up to 92.4 µM
Method in brief: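 ER-beta-UAS-bla HEK293T cells in 2% charcoal-stripped FBS medium treated with compound plus 1nM final 17-beta-estradiol for 16 hr at 37C. Beta-lactamase reporter read by FRET substrate fluorescence after 2 hours at room temperature.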

[12] = qHTS assay to identify small molecule agonists of the estrogen receptor beta (ER-beta) signaling pathway - cell viability counter screen (AID 1259380); details: ER-beta-bla HEK293T viability, CellTiter-Glo luminescence, 16 h; series mostly up to 92.4 µM; note: nearly all actives have a fitted effect of over 30% in size; note: potency is the fitted concentration of half-maximal effect
Method in brief: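 Cell viability counter screen: CellTiter-Glo luminescence (30 min, room temperature) measured in the same wells as the beta-lactamase readout, after 16 hr compound exposure at 37C of ER-beta-bla HEK293T cells in 2% charcoal-stripped FBS medium.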

[13] = qHTS assay to identify small molecule antagonists of the estrogen receptor beta (ER-beta) signaling pathway - cell viability counter screen (AID 1259382); details: ER-beta-UAS-bla HEK293T viability, CellTiter-Glo luminescence, 16 h; series mostly up to 92.4 µM; note: nearly all actives have a fitted effect of over 55% in size
Method in brief: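 Cytotoxicity was measured in the same wells by CellTiter-Glo luminescence after 30 min at room temperature. Cells were ER-beta-bla HEK293T in charcoal-stripped serum, given compound together with 1 nM E2 and incubated 16 h at 37C.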

[14] = molecular target: Estrogen receptor (Homo sapiens) (UniProt P03372); assay: qHTS assay to identify small molecule agonists of the estrogen receptor alpha (ER-alpha) signaling pathway in the presence of an antagonist (AID 1259383; calls by dose curve; note: top concentration of the series differs between compounds; nearly all actives have a fitted effect of over 15% in size); details: VM7Luc4E2 cells, ERE-luciferase, +ICI-182,780, 22 h; series mostly up to 92.4 µM
Method in brief: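 Agonist-mode confirmation run in the presence of 10.0nM (final) ICI-182,780 antagonist. The reporter was ERE-driven luciferase in VM7Luc4E2 cells, grown in charcoal-stripped serum. Cells were exposed to 15-concentration compound series for 22hr, then ONE-Glo luminescence was read.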

[15] = qHTS assay to identify small molecule agonists or antagonists of the thyroid stimulating hormone receptor (TSHR) signaling pathway - wild type cell line counter screen (AID 1259384; calls by dose curve); details: HEK293 wild type, cAMP HTRF counter-screen; series mostly up to 92.4 µM
Method in brief: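 Wild-type Hek293 cells, 800/well, 18 h at 37C, then compound with Ro20-1724 for 30 min RT. cAMP by HTRF (cAMP-d2/anti-cAMP cryptate), 1 h RT, fluorescence read. 15 concentrations, triplicates.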

[16] = molecular target: Thyrotropin receptor (Homo sapiens) (UniProt P16473); assay: qHTS assay to identify small molecule antagonists of the thyroid stimulating hormone receptor (TSHR) signaling pathway (AID 1259385; calls by dose curve; note: nearly all actives have a fitted effect of over 20% in size; note: potency is the fitted concentration of half-maximal effect); details: TSHR-HEK293 cAMP HTRF, TSH-stimulated antagonist mode; series mostly up to 92.4 µM
Method in brief: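 TSHR-HEK293 cells (800/well) plated 18 h, then compounds with Ro20-1724 and TSH at 1.5 ng/mL final, 30 min at room temperature. cAMP quantified by HTRF (cAMP-d2/anti-cAMP-cryptate, 1 h); 15 concentrations in triplicate.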

[17] = qHTS assay to identify small molecule agonists of the androgen receptor (AR) signaling pathway in the presence of an antagonist - cell viability counter screen (AID 1259379); details: MDA-kb2 viability, CellTiter-Fluor, 16 h; series mostly up to 92.4 µM;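 note: MDA-kb2 human breast cancer cells carrying an MMTV luciferase reporter; nearly all actives have a fitted effect of over 25% in size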
Method in brief: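 Cytotoxicity counter-screen run in the same wells as the nilutamide-challenged (3.0 µM final) AR agonist assay in MDA-kb2 cells. Compounds tested at 15 concentrations for 16 h, 37 °C without CO2; CellTiter-Fluor fluorescence read.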

[18] = qHTS assay to identify small molecule phospholipidosis (PLD) inducers (AID 1259344; active = well fitted curve in the direction sought with a large enough effect; an effect the other way counts as inactive or inconclusive); details: HepG2 phospholipidosis, LipidTOX Red imaging, 24 h; series mostly up to 38.3 µM
Method in brief: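 Image-based: LipidTOX Red pit count/intensity per well and per cell; HepG2, 24 h compound at 37 C, PFA fixation, Hoechst counterstain.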

Measured: Potency

Estrogen receptor (Homo sapiens), sequence (P03372 whole entry, looked up): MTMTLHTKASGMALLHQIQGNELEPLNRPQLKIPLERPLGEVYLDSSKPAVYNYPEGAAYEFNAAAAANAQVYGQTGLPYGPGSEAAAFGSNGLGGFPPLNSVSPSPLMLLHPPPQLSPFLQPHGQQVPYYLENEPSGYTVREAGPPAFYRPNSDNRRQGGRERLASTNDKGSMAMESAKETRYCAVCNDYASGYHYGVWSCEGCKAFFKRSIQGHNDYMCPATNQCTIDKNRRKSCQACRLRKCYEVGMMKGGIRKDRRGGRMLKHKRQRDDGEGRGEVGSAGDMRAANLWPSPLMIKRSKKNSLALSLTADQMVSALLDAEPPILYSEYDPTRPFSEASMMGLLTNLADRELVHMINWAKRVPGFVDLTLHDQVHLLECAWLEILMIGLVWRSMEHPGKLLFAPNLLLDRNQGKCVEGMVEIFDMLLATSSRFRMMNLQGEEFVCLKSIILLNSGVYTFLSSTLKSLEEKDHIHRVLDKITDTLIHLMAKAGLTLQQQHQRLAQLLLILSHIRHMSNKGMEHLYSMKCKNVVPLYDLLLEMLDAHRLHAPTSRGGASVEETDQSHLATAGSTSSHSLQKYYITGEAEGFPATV
Thyrotropin receptor (Homo sapiens), sequence (P16473 whole entry, looked up): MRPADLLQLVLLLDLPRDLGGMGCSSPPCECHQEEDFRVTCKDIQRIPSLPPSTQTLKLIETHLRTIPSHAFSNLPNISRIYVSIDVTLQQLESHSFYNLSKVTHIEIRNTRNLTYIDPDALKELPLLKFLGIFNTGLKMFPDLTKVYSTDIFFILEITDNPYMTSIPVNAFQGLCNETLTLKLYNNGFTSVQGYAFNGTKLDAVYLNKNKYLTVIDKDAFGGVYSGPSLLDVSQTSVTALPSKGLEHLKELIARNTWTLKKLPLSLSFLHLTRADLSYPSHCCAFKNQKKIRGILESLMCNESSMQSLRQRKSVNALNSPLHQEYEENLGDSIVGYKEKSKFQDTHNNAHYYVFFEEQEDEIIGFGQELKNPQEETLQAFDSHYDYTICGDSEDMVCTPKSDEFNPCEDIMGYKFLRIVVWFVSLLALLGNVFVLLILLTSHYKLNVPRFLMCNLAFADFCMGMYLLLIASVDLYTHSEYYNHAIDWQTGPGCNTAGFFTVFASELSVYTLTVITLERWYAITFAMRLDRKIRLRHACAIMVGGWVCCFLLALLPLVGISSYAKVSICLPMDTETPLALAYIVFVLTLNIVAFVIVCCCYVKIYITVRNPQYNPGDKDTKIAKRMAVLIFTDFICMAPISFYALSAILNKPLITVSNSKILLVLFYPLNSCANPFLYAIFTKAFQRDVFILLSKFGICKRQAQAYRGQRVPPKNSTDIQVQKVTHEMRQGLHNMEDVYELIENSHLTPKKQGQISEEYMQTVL
Estrogen receptor beta (Homo sapiens), sequence (Q92731 whole entry, looked up): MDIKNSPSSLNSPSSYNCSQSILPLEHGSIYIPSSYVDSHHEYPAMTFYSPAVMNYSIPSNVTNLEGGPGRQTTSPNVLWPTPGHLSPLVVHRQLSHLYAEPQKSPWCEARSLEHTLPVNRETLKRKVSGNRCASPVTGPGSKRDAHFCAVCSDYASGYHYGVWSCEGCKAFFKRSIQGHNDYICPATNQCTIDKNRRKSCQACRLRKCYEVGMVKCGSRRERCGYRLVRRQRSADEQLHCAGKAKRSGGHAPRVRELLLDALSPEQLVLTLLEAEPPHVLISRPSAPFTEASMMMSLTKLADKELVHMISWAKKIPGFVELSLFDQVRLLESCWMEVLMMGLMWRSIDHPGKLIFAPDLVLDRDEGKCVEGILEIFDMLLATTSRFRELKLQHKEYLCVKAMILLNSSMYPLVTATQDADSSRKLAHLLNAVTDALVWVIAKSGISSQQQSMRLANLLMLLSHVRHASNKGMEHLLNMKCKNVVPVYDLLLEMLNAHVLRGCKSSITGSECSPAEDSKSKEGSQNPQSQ

CCc1nn(C2CCCCC2)c2cc(C3(C#N)CCC(C(=O)O)CC3)ccc12 (stereo not drawn)
active: [6] 30.6 µM | [7] 27.3 µM | [11] 13.7 µM | [12] 8.63 µM
not listed: [17] | [18]
inactive: all other assays above

Cc1cccc(OCCOc2cccc(C)c2)c1
not listed: [18]
inactive: all other assays above

CC(C(=O)O)c1ccc(-c2ccccc2)c(F)c1 (stereo not drawn)
active: [4] 43.3 µM
not listed: [9] | [10] | [15] | [16]
inactive: all other assays above

C=C(C)C(=O)OCCN(C)C
not listed: [15] | [16] | [18]
inactive: all other assays above

CCOC(=O)CC(C)C
not listed: [12] | [17] | [18]
inactive: all other assays above

O=C(Nc1ccccc1)OCC(CN1CCCCC1)OC(=O)Nc1ccccc1 (stereo not drawn)
active: [11] 26.6 µM | [12] 26.6 µM | [16] 18.8 µM
not listed: [6] | [9] | [13]
inactive: all other assays above

CCN(CC)CCc1nc(-c2ccccc2)no1
not listed: [8] | [9] | [10] | [15]
inactive: all other assays above

CC[C@H](C)[C@H](N)C(=O)O
not listed: [4]
inactive: all other assays above
